# Source: the supplement of paper PMC6555819
# Assays:
# Assay in all cases: PBM binding z-score (relative to random genomic background probes); higher = stronger binding; sequences stand for … in GC…GCGATTGACAGCGTAGAATGAAGG
# [1] = test system: RARb homodimer (NR concentration 270 nM)
# Outline: (§1)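 Custom Agilent 4×180K protein-binding microarrays carried double-stranded probes, each with a 34-nt variable region. These regions held direct-repeat seeds, single-nucleotide variants, half-site ablations and random human genomic background sequences. Ligand-free nuclear receptor dimers were incubated on the arrays for 1 h, antibodies against each partner (one per run) detected binding, and scanned fluorescence was regression-normalized. Binding z-scores take the random background probes as reference.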
# [2] = test system: RARg:RXRa (NR concentration 270 nM, RXRa partner concentration 90 nM)
# Outline: as §1
# [3] = test system: RARg homodimer (NR concentration 270 nM)
# Outline: as §1
# [4] = test system: RXRa DBDmut IVT, anti-RXR (DBD mutation: RXRa K156A/R161A, NR concentration 90 nM)
# Outline: as §1
# [5] = test system: RXRa homodimer (NR concentration 180 nM)
# Outline: as §1
# [6] = test system: THRa:RXRa (NR concentration 90 nM, RXRa partner concentration 90 nM)
# Outline: as §1
# [7] = test system: THRa homodimer (NR concentration 90 nM)
# Outline: as §1
# [8] = test system: VDR:RXRa (NR concentration 270 nM, RXRa partner concentration 90 nM)
# Outline: as §1
# [9] = test system: VDR homodimer (NR concentration 270 nM)
# Outline: as §1
Sequence,PBM binding z-score [1],PBM binding z-score [2],PBM binding z-score [3],PBM binding z-score [4],PBM binding z-score [5],PBM binding z-score [6],PBM binding z-score [7],PBM binding z-score [8],PBM binding z-score [9]
CCTACTGGGACAAAGGTCATTGATTCCAATGCTC,4.66,5.3,4.6,1.83,5.76,3.57,1.25,4.67,2.94
TCTGGGAGGACACGAAGGTCAGAGCTTTCCAGAG,3.49,3.51,4.11,0.416,2.01,2.9,1.18,2.18,1.35
TCTAGCAGTCCAGAGGGTCACTCAAGAGGTACGG,2.78,2.4,1.91,0.0371,2.54,1.79,0.000359,1.69,0.904
TCTTGTAGATCACGCAGGTTAAGAAAGCCTGAGT,0.254,0.174,0.0532,0.693,0.723,0.601,-0.33,0.662,-0.258
TCTTGTAGATCAACAGGAGGTTAAGACAGATCGA,0.499,0.964,0.323,0.507,0.916,0.703,-0.723,0.563,-0.102
CGAACTAGGTCGTTGACAGGACAGTGAATAGTAA,0.711,1.6,1.2,1.18,0.488,1.33,0.0428,0.71,0.716
CTACCAAGGTGAACAAGGTCGTGGATTACTATTC,2.22,2.24,1.63,0.592,2.7,3.64,2.18,5.77,1.27
ATACCTAGGTGATCGTGAGGTCGTTGATACTAAC,1.49,1.58,0.568,0.641,1.51,3.15,2.51,2.66,3.13
CGAACTAGGTCATAACAGGACAGTGAAGGATGAT,2.36,3.28,3.91,1.66,2.37,4.04,0.443,1.89,0.892
CAAACTAGGTCACCGGAAGGTCAAAGTACGCATG,5.73,8.48,7.65,2.43,6.46,4.8,3.25,6.17,3.52
TTTGCTAGGTCAACGATGGTCAGCTAATCTGCTA,3.69,4.05,5.28,1.02,2.67,3.33,1.02,1.9,0.00226
CCTATTAGTTGACCATAAGGGCAACAGAAGCTCG,1.77,1.46,1.16,0.685,0.825,1.76,1.15,0.519,0.832
CCGGCTGGGGCATAAGGTTACCATAAGCCAGCCC,1.62,1.83,1.05,-1.59,0.983,1.93,0.912,-0.119,-0.374
TCATATAGGTAAGCAGGTGAAAGTCCGTAAGTTA,0.479,0.2,-0.071,0.903,0.347,0.462,0.196,0.388,-0.0581
ACTAGCAGGCCAAGTTTGGGTCCCTCAAACAAAG,-0.155,-0.211,-0.235,-0.528,-0.565,0.0407,-0.344,-0.796,-0.397
CTCGAAAGGTCGTGCTCAGGTGAGTCTACCAAAC,2.6,5.27,3.98,2.42,4.89,4.01,0.948,3.35,1.03
CGTCCGAGGTCAGAGAGGTCAGTGAATGCCGAGT,5.44,6.94,7.68,3.68,6.87,4.59,3,7.89,6.58
CGAACTAGGTCATCGACAGGACAGTGAATAGTAA,2.75,4.84,4.87,2.2,2.72,3.06,0.98,2.57,1.39
GCTGCTAGTTCAGGTTGGTCAGCTAACGGGTACG,0.833,0.083,0.586,1.19,-0.153,-0.00713,-0.222,0.0828,0.636
ACAGACAGGTGAGTGACGGTAACTCAGCTGGACG,-0.222,0.269,0.362,-0.203,0.416,-0.128,-0.727,-0.336,-0.577
CGTCCAAGGCCATAGGAGGTCAGTGAAGACAGAT,3.61,2.74,3.57,0.911,1.74,3.89,1.18,2.71,1.42
TCTAGCAAGCCAGAGGGTCACTCAAGAGGTACGG,2.11,1.94,1.39,-0.198,2.18,1.43,-0.484,1.32,0.431
CGTCCAAGTTCATAGGAGGTCAGTGAAGACAGAT,4.1,4.63,5.14,4.98,3.69,4.73,1.52,5.91,6.53
CATACAGGGTCAGCTAGGCCAGCGTAGGGACGGC,3.43,4.42,4.81,1.4,4.2,3.3,0.936,3.62,0.947
